According to PubChem BioAssay AID1347172 (National Center for Advancing Translational Sciences (NCATS), 2019):
Records with an inconclusive call do not appear. A number with no mark means an inactive call. Active and inactive are the calls of the source. The call rests on the fitted dose curve; in most records, active means well fitted inhibition curve with a large enough effect; inconclusive means small, poorly fitted or top-dose-only effect; inactive means flat fitted curve, though single readings scatter.

Assay: Secondary qRT-PCR qHTS assay for selected Zika virus inhibitors
Details: Vero cells ZIKV infection, NS5 RNA qRT-PCR, 24 h; series mostly up to 32.6 µM; activity change, negative = inhibition: at the top concentration
Excerpt: Assay Submitters (PI): Avindra Nath, Ph.D., National Institute of Neurological Disorders and Stroke (NINDS), Bethesda, MD Radhakrishnan Padmanabhan, Ph.D., Georgetown University (GU), Washington D.C. Zika Virus causes congenital defects, including microcephaly and is associated with Guillain-Barre syndrome, eningoencephalitis and myelitis in infected adult. […] Using a target-based approach, we hope to establish a screening paradigm to uncover novel, cell-active NS2B-NS3 protease (Zika Virus) specific inhibitors from NCATS' collection of small molecules using qHTS. […] Four assay panel was created to identify potential Zika Virus inhibitors. Namely, (1) GU unlinked NS2B-NS3 AMC tagged protease qHTS, (2) GU unlinked NS2B-NS3 Rhodamine tagged protease qHTS, (3) NINDS linked NS2B-NS3 AMC tagged protease qHTS, (4) NINDS linked NS2B-NS3 Rhodamine tagged protease qHTS. Inhibitors of the Zika virus primary screens are confirmed using qRT-PCR secondary assays, qRT-PCR mCherry orthogonal assay, and qRT-PCR viability counterscreen. Early Translation Branch (ETB) National Center for Advancing Translational Sciences (NCATS), Rockville, MD National Institute of Health (NIH), Bethesda, Maryland
384-well ZIKV qRT-PCR Assay: Vero cells were treated with the indicated compounds at different concentrations, infected with ZIKV (MOI=1) and incubated at 37 degrees C for 3 hours to permit virus invasion. After 3 hr, supernatant was removed, and cells were washed once to remove extracellular virus. After a further 21 hr incubation, infected cells were washed three times with cold PBS (4 degrees C). Plates were then process using the TaqmanGene Expression Cells-to-Ct Kit (ThermoFisher Scientific) following the manufactures protocol. Primers directed to the NS5 sequence (F-[…]; R-GCTCGGCCAATCAGTTCA) along with Taqman probe (FAM-[…]-BHQ; Biosearch Technologies) were used to quantify drug inhibition of viral load. Reactions were run at initial 95 degrees C for 10 min, then 40 cycles of 95 degrees C for 20 sec and 60 degrees C for 40 sec using a LightCycler 480 (Roche). Relative viral copy numbers were generated by normalizing to cells treated with vehicle.

| SMILES | activity change, negative = inhibition [%] | Potency |
| --- | --- | --- |
| CN(C)[C@@H]1C(=O)C(C(N)=O)=C(O)[C@@]2(O)C(=O)C3=C(O)c4c(O)cccc4[C@@](C)(O)[C@H]3C[C@@H]12 | 7.09 | – |
| C[C@]12CC[C@@H]3c4ccc(OC(=O)N(CCCl)CCCl)cc4CC[C@H]3[C@@H]1CC[C@@H]2O | -2.06 | – |
| O=C(Nc1ccc(Br)cc1)c1cc(Br)cc(Br)c1O | – | 22.4 µM (active) |
| Oc1c(Cl)c(Cl)c(Cl)c(Cl)c1Cl | -11.8 | – |
| CN(C)[C@@H]1C(=O)C(C(N)=O)=C(O)[C@@]2(O)C(=O)C3=C(O)c4c(O)ccc(Cl)c4[C@@](C)(O)[C@H]3C[C@@H]12 | -7.44 | – |
